Compounds with a hit are over-represented: about 17% of the library has one in this group of screens.
ClpP mod: qHTS Assay for Activators of ClpP. ATP-dependent Clp protease proteolytic subunit (Bacillus subtilis (strain 168)), P80244. purified B. subtilis ClpP, FRET peptide cleavage, 20 min. Potency, µM (series often up to 57.5 µM), without a hit: at the top dose activity change, negative = active. 340,000 compounds, 1.9% hits. AID 651965, 2013; active = well fitted falling curve with a large enough effect; inconclusive = small, poorly fitted or top-dose-only effect; inactive = no such curve, though single readings can be large or run the other way; also: the source files actives as falling curves though it sought activators and does not explain the sign; nearly all actives have a fitted effect of over 65% in size
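FRET quenching reversal measured ClpP activation: 10 microg/mL B. subtilis ClpP at pH 8 with the FRET-FV decapeptide, read at 430 nm after 320 nm excitation. The 20-min minus 0-min signal was scaled between DMSO/no-enzyme wells and ADEP (5.8 microM final).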
TDP1 cell CPT: growth inhibition of DT40 Tdp1-/-;hTDP1 cells with camptothecin (screen for TDP1 inhibitors) | chicken DT40 Tdp1-/-;hTDP1 cells + 20 nM CPT, ATP luminescence, 48 h | Potency, µM (highest dose often 46.2 µM), without a hit: at the top dose activity change, negative = growth inhibition, usual class: inhibitors | 420,000 compounds, 12% hits; also: % is scaled to controls: 0 for no effect and ±100 for the full control effect; nearly all actives have a fitted effect of over 55% in size
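Chicken DT40 Tdp1-/- cells complemented with human TDP1, 400 cells/well, exposed to compounds plus 20 nM camptothecin for at least 48 h at 37 C; viability read as ATP content by CellTiter-Glo luminescence.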
TDP1 cell noCPT: qHTS for Inhibitors of human tyrosyl-DNA phosphodiesterase 1 (TDP1): qHTS in cells in absence of CPT | DT40 Tdp1-/- hTDP1 cells, no CPT, ATP luminescence, 48 h | Potency, µM (top dose mostly 46.2 µM), for inactives: at the highest dose activity change, negative = growth inhibition, hits mostly inhibitors | 420,000 compounds, 15% hits; also: % is scaled to controls: 0 for no effect and ±100 for the full control effect; nearly all actives have a fitted effect of over 55% in size
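A cellular qHTS used chicken DT40 cells lacking endogenous Tdp1 but carrying stably transfected human TDP1. Compounds were applied without camptothecin, and cell growth kinetics were judged by ATP-dependent luminescence after ≥48 hr.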
TDP1 inh: blocks human tyrosyl-DNA phosphodiesterase 1. Q9NUW8. recombinant TDP1, AlphaScreen DNA substrate cleavage. Potency, µM (highest dose often 130 µM), for inactives: top-dose activity change, negative = inhibition, actives largely listed as inhibitors. 350,000 compounds, 0.28% hits; also: % is scaled to controls: 0 for no effect and ±100 for the full control effect; nearly all actives have a fitted effect of over 40% in size
Target sequence (Q9NUW8 whole entry, looked up): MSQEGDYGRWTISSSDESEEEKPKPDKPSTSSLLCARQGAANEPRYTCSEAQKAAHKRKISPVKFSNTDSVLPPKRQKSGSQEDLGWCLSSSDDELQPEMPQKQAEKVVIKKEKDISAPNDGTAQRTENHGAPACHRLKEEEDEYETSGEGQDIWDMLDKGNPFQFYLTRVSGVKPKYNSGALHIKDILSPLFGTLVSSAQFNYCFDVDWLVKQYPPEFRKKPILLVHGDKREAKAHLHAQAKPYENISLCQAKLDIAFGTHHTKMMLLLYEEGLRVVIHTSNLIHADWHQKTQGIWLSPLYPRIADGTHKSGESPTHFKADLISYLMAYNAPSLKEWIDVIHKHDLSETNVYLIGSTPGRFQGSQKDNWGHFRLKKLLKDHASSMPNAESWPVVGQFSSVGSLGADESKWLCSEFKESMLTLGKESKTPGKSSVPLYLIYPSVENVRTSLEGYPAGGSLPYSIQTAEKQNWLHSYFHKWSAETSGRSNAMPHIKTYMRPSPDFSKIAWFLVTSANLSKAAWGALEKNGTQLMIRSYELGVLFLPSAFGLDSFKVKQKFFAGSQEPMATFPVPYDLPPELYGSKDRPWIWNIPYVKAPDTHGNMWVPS
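Compounds were preincubated with Tdp1 (1 nM final) for 15 min at room temperature before substrate (15 nM final) started a 5 min reaction; beads (10 ug/ml final) were then added for 10 min before AlphaScreen detection.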
The depositor's hits bear a star; [ ] = another dose, or the depositor's remark. Unless noted, calls follow the shape of the dose curve; as a rule, active = well fitted curve in the direction sought with a large enough effect; inconclusive = small, poorly fitted or top-dose-only effect, or another doubt; inactive = no such curve, though single readings can be large; an effect the other way counts as inactive or inconclusive. Potency is read from the fitted curve at half-maximal effect.

For [Cd+2].[Cl-].[Cl-] the results were TDP1 inh 2.5%.
`O=C(O)C1C2c3ccccc3C(=O)C1(C(=O)O)c1ccccc12` (configuration not stated) gave ClpP mod 1.0%, TDP1 cell CPT 8.5% and TDP1 cell noCPT -4.6%.
Screening COC(=O)C1=C(c2cc3ccccc3s2)C[C@@H]2CC[C@H]1N2C(=O)NC1CCCCC1 returned ClpP mod 0.6%, TDP1 cell CPT 18.4µM* and TDP1 cell noCPT inconclusive.
Screening COc1ccc(C(=O)C2CCCN(Cc3ccc(F)cc3F)C2)cc1F (configuration not stated) returned ClpP mod 0.0%, TDP1 cell CPT inconclusive and TDP1 cell noCPT inconclusive.
`COC(=O)C1=C(c2ccc(OCc3ccccc3)cc2)C[C@@H]2CC[C@H]1N2C(=O)NCc1ccc2c(c1)OCO2` gave ClpP mod -6.9%, TDP1 cell CPT 5.8µM* and TDP1 cell noCPT 4.11µM*.
Screening C[C@]12CCC(OC(=O)CCC(=O)O)CC1=CCC1C2CC[C@]2(C)C(=O)CCC12 (some centres not stated) returned TDP1 cell CPT 2.7% and TDP1 cell noCPT -22.1%.
O=C1NCN(c2ccccc2)C12CCN(C(c1cc3ccccc3o1)c1nnnn1Cc1ccccc1)CC2 (configuration not stated) was read as ClpP mod 0.0%, TDP1 cell CPT inconclusive and TDP1 cell noCPT inconclusive.
`CCCCCn1c(=O)c(C(=O)NCc2ccc(Cl)cc2)c(O)c2ccccc21` gave ClpP mod -29.6%, TDP1 cell CPT inconclusive and TDP1 cell noCPT inconclusive.
Screening COCCNC(=O)N1[C@H]2CC[C@@H]1C(C(=O)OC)=C(c1ccc(-c3ccccc3)c(F)c1)C2 returned ClpP mod 0.8%, TDP1 cell CPT 1.84µM*, TDP1 cell noCPT 1.84µM* and TDP1 inh 1.1%.
`O=C(Nc1nnc(-c2ccco2)o1)c1cccc2ccccc12` gave ClpP mod 0.4%, TDP1 cell CPT inconclusive, TDP1 cell noCPT inconclusive and TDP1 inh -2.3%.
Screening COc1ccc(C(c2nnnn2C2CCCC2)N2CCC3(CC2)C(=O)NCN3c2ccccc2)cc1 (configuration not stated) returned ClpP mod 1.1%, TDP1 cell CPT inconclusive and TDP1 cell noCPT inconclusive.
For COc1cccc(CSc2nc(-c3ccccc3OC)nc3c2Cc2c(CO)cnc(C)c2O3)c1 the results were ClpP mod -4.2%, TDP1 cell CPT 5.8µM*, TDP1 cell noCPT 3.66µM* and TDP1 inh 5.1%.
`CCOC(=O)c1cnc2c(ccc3ccccc32)c1Nc1ccc(C(C)=O)cc1` gave ClpP mod -3.6%, TDP1 cell CPT inconclusive and TDP1 cell noCPT 23.1µM*.
For CC(=O)C1CCC2C3CCC4CC(C)(O)CCC4(C)C3CCC12C (configuration not stated) the results were TDP1 inh 8.2%.
`Cc1cccc(N2C(=O)NC(=O)/C(=C\C=C\c3ccco3)C2=O)c1` gave ClpP mod 0.3%, TDP1 cell CPT 2.91µM*, TDP1 cell noCPT 8.2µM* and TDP1 inh -4.2%.
For COc1ccc(C(c2nnnn2-c2ccc3c(c2)OCCO3)N2CCC3(CC2)C(=O)NCN3c2ccccc2)cc1 (configuration not stated) the results were ClpP mod -0.9%, TDP1 cell CPT inconclusive and TDP1 cell noCPT 25.9µM*.
Screening O=C(c1cc2cc(F)ccc2[nH]1)N1CCC2(CC1)OCCO2 returned ClpP mod -17.6%, TDP1 cell CPT inconclusive, TDP1 cell noCPT inconclusive and TDP1 inh 3.0%.
`C=C1[C@@H](C)[C@H]2[C@H](Cc3ccccc3)NC(=O)[C@]23OC(=O)/C=C/[C@H](O)CCC[C@@H](C)C/C=C/[C@H]3[C@@H]1O` gave ClpP mod 0.7%, TDP1 cell CPT 1.84µM*, TDP1 cell noCPT 0.651µM* and TDP1 inh 8.5%.
Screening CCCN1[C@@H]2C[C@@H](O)CC[C@@H]2C[C@H]1C(=O)OC returned TDP1 inh 3.9%.
`CC1(C)C(=O)C=C[C@@]2(C)C1CC(O)[C@]1(C)C2CC[C@@]2(C)C(c3ccoc3)OC(=O)C3O[C@]312` (some centres not stated) gave TDP1 cell CPT 13µM*, TDP1 cell noCPT 11.6µM* and TDP1 inh 10.2%[56.1 µM].
`CNC(=O)Oc1ccc2c(c1)[C@]1(C)CCN(C)C1N2C` (some centres not stated) gave ClpP mod 3.6%, TDP1 cell CPT -25.5% and TDP1 cell noCPT -2.3%.
`CC=CC(C)=CC(C)C(=O)CC(O)CC1CC(=O)NC(=O)C1` (configuration not stated) gave ClpP mod -0.1%, TDP1 cell CPT 8.2µM* and TDP1 cell noCPT 5.8µM*.
`O=S(=O)(Nc1ccc(-c2nc3ccccc3o2)cc1)c1ccccc1` gave ClpP mod 28.2µM*, TDP1 cell CPT -4.4%, TDP1 cell noCPT -2.6% and TDP1 inh 3.0%.
Screening CCCCCCCCCOc1ccc2[nH]cc(CCN)c2c1 returned TDP1 cell CPT 7.31µM*, TDP1 cell noCPT 8.2µM* and TDP1 inh 11.0%.
Cc1ccc(CCNC(=O)Cn2nc(C)c3c(C)n(-c4ccc(C)cc4)nc3c2=O)cc1 was read as ClpP mod -7.6%, TDP1 cell CPT 23.1µM*, TDP1 cell noCPT inconclusive and TDP1 inh 2.8%.
For O=C1CCC[C@H]2[C@@H]3CCCN4CCC[C@H](CN12)[C@H]34 the results were TDP1 inh 6.1%.
Screening CCOc1cc(CNCCc2c[nH]c3ccccc23)cc(Cl)c1OC returned TDP1 cell CPT 8.2µM*, TDP1 cell noCPT 5.8µM* and TDP1 inh 5.1%.
`Oc1ccc2[nH]cc(CCCCN3CC=C(c4ccccc4)CC3)c2c1` gave TDP1 cell CPT 26.6µM*, TDP1 cell noCPT 16.8µM* and TDP1 inh 22.9%[56.1 µM].
`CC(=O)c1c(O)c(C)c(O)c2c1OC1=Cc3c(c(C)nn3-c3ccccc3)C(=O)C12C` (configuration not stated) gave ClpP mod 1.2%, TDP1 cell CPT 23.1µM* and TDP1 cell noCPT 16.4µM*.
`CCCCC(=O)N/N=C/c1c(O)n(CC)c(=S)[nH]c1=O` gave ClpP mod -3.1%, TDP1 cell CPT -2.8%, TDP1 cell noCPT 5.1% and TDP1 inh 8.2%.
Screening COc1ccc(Nc2c(-c3cc(Br)ccc3O)nc3ncccn23)cc1OC returned ClpP mod -0.6%, TDP1 cell CPT 18.4µM*, TDP1 cell noCPT 23.1µM* and TDP1 inh 4.3%[12.3 µM].
`CN(C)c1ccc(P(=O)(Nc2ccc([N+](=O)[O-])cc2)N2CCOCC2)c(NC(=O)c2cccs2)c1` (configuration not stated) gave ClpP mod inconclusive, TDP1 cell CPT -22.0%, TDP1 cell noCPT -21.3% and TDP1 inh 5.7%.
Screening COc1cc2c(cc1O)CC1c3c(cc(O)c(OC)c3-2)CCN1C (configuration not stated) returned ClpP mod 4.5%, TDP1 cell CPT -28.3%, TDP1 cell noCPT -25.3% and TDP1 inh 13.6%[56.1 µM].
`CCCNC(=O)C1(C)CCN(Cc2ccc3ccccc3c2Br)C1` (configuration not stated) gave ClpP mod -5.3%, TDP1 cell CPT inconclusive and TDP1 cell noCPT inconclusive.
Screening COc1cccc(OC)c1CN1CCCC(C(=O)c2cccc(Cl)c2)C1 (configuration not stated) returned ClpP mod 0.7%, TDP1 cell CPT 18.4µM* and TDP1 cell noCPT inconclusive.
Screening CN(C)c1ccc(C=C2C(=O)NC(=O)NC2=O)cc1 returned ClpP mod 0.2%, TDP1 cell CPT -16.0% and TDP1 cell noCPT -6.1%.

Assay outcomes as filed in PubChem.
